Assay outcomes as filed in PubChem.
A selection: hits, their analogues and other compounds. The true share with any hit is near 12%.
NS1 function inh – inhibitors of influenza NS1 protein function | 270,000 compounds, 0.4% hits | Potency, µM (titrated, usually from 46.1 µM); calls by dose curve; note: actives are rising curves; nearly all actives have a fitted effect of over 50% in size
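A cell-based growth assay was used: compounds that relieve NS1-induced slow growth of budding yeast raise OD600. Assay medium was yeast nitrogen base with ammonium sulphate and -URA supplement, pH 6.0, with 2% galactose.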
AMA1 RON2 block – inhibitors of Plasmodium falciparum AMA1-RON2 interaction. AlphaScreen AMA1-biotinylated RON2 peptide binding. Potency, µM (top dose mostly 58.2 µM), usual class: inhibitors. 360,000 compounds, 0.2% hits. AID 720542; note: nearly all actives have a fitted effect of over 45% in size
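AMA1 (3D7) with his tag at 25 nM final met compounds first, then biotinylated RON2 peptide at 25 nM; detection used donor plus acceptor beads, 10 µg/mL apiece, read by AlphaScreen after 30 min at room temperature.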
HCV inhibitor – blocks hepatitis C virus. Huh7.5.1 HCVcc-Cre infection, luciferase reporter, 44 h. Potency, µM (doses to about 41.8 µM), most hits filed as inhibitors. 340,000 compounds, 3.4% hits
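Reporter virus HCVcc-Cre (~0.5 moi) infects cells exposed to compound; seeding density 1,000 cells/well with 4 h settling beforehand. Luminescence, 15 sec read, taken 44 h post-infection following a 15 min RT substrate incubation.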
Pf growth 48h – P. falciparum growth inhibition at 48 hours (one generation) | P. falciparum luciferase growth in erythrocytes, 48 h | Potency, µM (doses to about 28.7 µM), usual class: inhibitors | 310,000 compounds, 5.9% hits
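In quantitative HTS format, infected erythrocytes bearing luciferase-reporter parasites were treated for a single generation at 37 C. Luminescence after adding detection reagent served as the growth measure.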
SARS PLpro yeast – SARS-CoV PLP inhibition in yeast; S. cerevisiae expressing SARS-CoV PLpro, growth rescue; Potency, µM (titrated, usually from 32.9 µM), most hits filed as activators; 330,000 compounds, 0.19% hits; calls by dose curve; note: nearly all actives have a fitted effect of over 55% in size
Pf growth 96h – P. falciparum growth inhibition at 96 hour, primary screen for plastid delayed-death inhibitors. AID 504834. P. falciparum luciferase reporter growth, 96 h. Potency, µM (series often up to 28.7 µM), hits mostly inhibitors. 320,000 compounds, 6.9% hits
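Delayed-death screen, second-generation endpoint: infected erythrocytes, 2% hematocrit, 0.05% parasitemia final; 96 hours at 37 C, 5% CO2; luciferase detection reagent; luminescence decrease equals reduced growth.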
Numbers stand for hits; – = inactive; ? = inconclusive; · = no result given; [ ] = remark or other dose. Unless noted, calls come from the whole dose curve; as a rule, active = well fitted curve in the direction sought with a large enough effect; inconclusive = small, poorly fitted or top-dose-only effect, or another doubt; inactive = no such curve, though single readings can be large; an effect the other way counts as inactive or inconclusive.

SMILES	NS1 function inh	AMA1 RON2 block	HCV inhibitor	Pf growth 48h	SARS PLpro yeast	Pf growth 96h
O=C(NC1CCCC1)c1ccccc1OCc1ccccc1	·	–	7.9µM	–	–	–
COc1cccc(N2CC(C(=O)Nc3nnc(SCC(=O)c4ccccc4)s3)CC2=O)c1 (stereo not drawn)	–	?	–	–	–	?
COc1ccc(C(NCC(=O)NC(C)c2ccc(Cl)cc2)c2ccccc2)cc1 (stereo not drawn)	–	?	11µM	–	–	–
COC(=O)COn1c(-n2nc(C)cc2C)nc2ccccc2c1=O	–	–	–	9.28µM	–	·
CCOC(=O)Cn1nnnc1CN(Cc1cccs1)Cc1cc2cc(C)cc(C)c2[nH]c1=O	–	–	–	·	–	10.4µM
CCC(c1nnnn1CCOC)N(Cc1cc2cc(C)c(C)cc2[nH]c1=O)CC1CCCO1 (stereo not drawn)	–	–	–	·	–	14.7µM
COc1cccc(-c2nn3c(-c4cc(C)[nH]n4)nnc3s2)c1	–	–	–	·	–	10µM
O=c1c(-c2ccccc2Cl)coc2c(CN3CCCCC3)c(O)ccc12	–	–	–	?	–	?
O=C(NCc1ccccc1)Nc1cccn(Cc2ccccc2F)c1=O	–	–	–	–	–	–
O=C(c1cc(-c2ccccc2)n[nH]1)N1CCc2c([nH]c3ccccc23)C1c1ccccn1 (stereo not drawn)	–	–	?	?	–	8.3µM
CCOC(=O)N1CCN(Cc2cc(=O)oc3cc4c(cc23)CCC4)CC1	–	–	–	?	–	4.7µM
O=C(/C=C/c1ccc(Cl)cc1Cl)Nc1ccncc1	–	–	?	–	–	–
COc1ccccc1NC(=O)COC(=O)c1c(C)nn(-c2ccccc2)c1C	·	–	14µM	–	–	–
CCn1cc([N+](=O)[O-])c(C(=O)N2N=C(c3ccc4ccccc4c3)CC2c2cc(Br)ccc2O)n1 (stereo not drawn)	?	–	?	3.3µM	–	?
Cc1ccc2c3c(cccc13)-c1ccccc1C2=O	–	–	5.62µM	–	–	–
CCOC(=O)C1CCN(C(=O)c2ccc(C)o2)CC1	·	–	–	·	–	·
Cc1ncoc1C(=O)N1CCc2c([nH]c3ccccc23)C1C1CCCCC1 (stereo not drawn)	–	–	–	15µM	–	?
COc1ccc(C2CC3(CC(C)(C)NC(=O)N3)Oc3cc(O)ccc32)cc1 (stereo not drawn)	–	–	–	?	–	·
CCOc1ccccc1CN1CCC(CO)(CCOc2ccccc2)CC1	–	–	–	?	–	–
N=C(N)SC(c1ccccc1)c1ccccc1	–	·	·	·	·	·
CN(C)c1ccc(N=Nc2ccccc2C(=O)OCC(=O)NC2CCCC2)cc1	–	7.9µM	–	–	–	8.3µM
CS(=O)(=O)N1CCC(Oc2ccccc2C(=O)N2CCNC(=O)C2)CC1	–	–	–	–	–	–
COc1cc(C2c3c(-c4cc(Cl)c(C)cc4O)n[nH]c3C(=O)N2Cc2cccnc2)ccc1O (stereo not drawn)	–	–	–	8.28µM	–	·
CCOc1ccccc1N(CC(=O)Nc1cc(OC)ccc1OC)S(=O)(=O)c1ccccc1	–	–	?	?	–	–
CC(C)(C)NC[C@H](O)CSc1nc(-c2ccc(C(N)=O)s2)cs1	·	·	·	?	·	10.7µM
SMILES	NS1 function inh	AMA1 RON2 block	HCV inhibitor	Pf growth 48h	SARS PLpro yeast	Pf growth 96h
Cc1cc(-n2c(C)cc(C(=O)COc3cc(F)ccc3[N+](=O)[O-])c2C)no1	·	–	?	9.3µM	–	?
C[C@]12CC[C@@H]3c4cc(O)c(O)cc4CC[C@H]3[C@@H]1CC[C@@H]2O	–	?	13µM	·	–	·
O=C(Nc1nc2c(s1)CCCC2)c1cccc(S(=O)(=O)N2CCCc3ccccc32)c1	–	–	?	9.28µM	–	?
CCc1ccc2oc(=O)cc(CN3CCCCC3)c2c1	–	–	–	12µM	–	5.2µM
CN(C)c1ccc(C(=O)OCC(=O)NC2CCCCCC2)cc1	·	–	?	–	–	–
O=C(NC1CCN(Cc2ccc(Cl)cc2)CC1)c1cn(-c2ccccc2)nc1-c1cccnc1	·	–	11.2µM	1.85µM	–	?
O=C(COc1ccc([N+](=O)[O-])cc1Cl)N1CCc2ccccc21	·	–	–	·	–	·
CCc1ccc(-c2cc(C)no2)cc1S(=O)(=O)N1CC(=O)Nc2ccccc21	–	–	–	–	–	–
COc1ccccc1NS(=O)(=O)c1cc(C(=O)NCCN2CCOCC2)ccc1Cl	–	–	–	–	–	10.4µM
CCCc1n(CC)c2ccccc2[n+]1CC(O)COC1CCCCC1 (stereo not drawn)	·	–	–	?	–	–
CN(C)c1ccc(C=C2C=Cc3ccccc32)cc1	·	?	–	·	·	·
C=CCOC(=O)c1[nH]c2c(c1C)C(=O)CC(c1ccco1)C2 (stereo not drawn)	–	–	–	5.22µM	–	–
CCn1c2nc(SCCN3CCOCC3)nnc2c2cc(C)cc(C)c21	–	–	–	?	–	?
CN(Cc1nc(Cc2ccccc2F)no1)CC1(N2CCOCC2)CCCCC1	–	–	–	?	–	?
CCC(=O)N1N=C(c2c(O)n(C)c(=O)n(C)c2=O)CC1c1ccccc1 (stereo not drawn)	–	–	?	?	–	?
Cc1nc(N)c(CC(Br)CBr)c(Cl)n1 (stereo not drawn)	–	–	–	0.0738µM	–	?
O=C(c1cccs1)[C@@H]1[C@@H]2C(=O)N(Cc3ccc4c(c3)OCO4)C(=O)[C@@H]2C2c3ccccc3C=CN21 (stereo partly drawn)	?	·	·	?	–	10µM
Cc1cccc(/C=N/n2c(COc3ccccc3)n[nH]c2=S)c1	–	–	–	–	–	–
O=C(Nc1ccc(N2CCCC2)cc1)c1ccc(Br)o1	–	–	–	?	–	?
CN(Cc1cnn(C)c1)Cc1nc(-c2ccc(Cl)cc2)no1	–	–	–	–	–	9.28µM
Cc1ccc(CN2CCN(CC(=O)N/N=C/c3ccc(C)o3)CC2)cc1	–	–	–	–	?	–
O=C1CC2(CCCCC2)CC(=O)N1CCc1ccccc1	·	–	–	·	·	·
O=C(COc1ccc(Br)cc1)OCCN1CCCCC1	–	–	–	–	–	?
Cc1ccc(-c2nnn(CC(=O)N(CC3CCCO3)C(C(=O)NC(C)(C)C)c3ccc(F)cc3)n2)o1 (stereo not drawn)	–	–	–	10.4µM	–	11.7µM
COc1cc(CN2CCN(C(=O)c3ccc(-c4ccccc4)cc3)CC2)cc(OC)c1OC	–	?	?	–	–	–
